Source: PubChem BioAssay AID1159580 (chemical genetic matrix, 2015)
Several values for one entry are separate records, joined by “and”; a condition that tells them apart may be missing. Identical values can stand only once. The whole screen tested about 5,500 compounds, of which about 2,000 (36%) were called active. Another 18% or so got no clear call; they are omitted. Rule as the data show it: active = normalized growth mostly below about 0.91 (no sharp cut-off); inconclusive = no clear call, values can overlap the other calls; inactive = mostly above about 0.92. This is one part of the list.

Test: chemical genetic growth profiling, strain panel (AID 1159580);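 also: tested at 20 µM; growth read once vehicle control cultures reached saturation at 30 °C; 1 = growth at the plate median or of vehicle wells; lower values mean less growth of the strain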
Conditions: S. cerevisiae deletion strains, growth OD

Measured: normalized growth

CC(=O)N[C@@H](CC(C)C)C(=O)O
inactive: locus YAL013W, strain DEP1, active compounds read low 0.983 | locus YAL021C, strain ccr4, active compounds read low 1 | locus YAL026C, strain drs2, active compounds read low 0.989 | locus YAL030W, strain snc1, active compounds read low 1 | locus YBL061C, strain skt5, active compounds read low 0.986 | locus YBR009C, strain hhf1, active compounds read low 0.99 | locus YBR021W, strain FUR4, active compounds read low 1 | locus YBR023C, strain chs3, active compounds read low 1 | locus YBR171W, strain sec66, active compounds read low 0.981 | locus YBR229C, strain ROT2, active compounds read low 0.996 | locus YBR231C, strain swc5, active compounds read low 0.972 | locus YBR279W, strain paf1, active compounds read low 1 | locus YCL011C, strain gbp2, active compounds read low 1.01 | locus YCL016C, strain dcc1, active compounds read low 0.995 | locus YCL029C, strain bik1, active compounds read low 0.97 | locus YCL069W, strain vba3, active compounds read low 0.996 | locus YCR088W, strain abp1, active compounds read low 1 | locus YDL005C, strain med2, active compounds read low 0.991 | locus YDL035C, strain GPR1, active compounds read low 0.985 | locus YDL040C, strain nat1, active compounds read low 0.988 | locus YDL074C, strain BRE1, active compounds read low 1.02 | locus YDL101C, strain DUN1, active compounds read low 0.994 | locus YDL134C, strain PPH21, active compounds read low 0.987 | locus YDL185W, strain tfp1, active compounds read low 0.944 | locus YDL192W, strain arf1, active compounds read low 0.986 | locus YDR001C, strain nth1, active compounds read low 1 | locus YDR069C, strain doa4, active compounds read low 0.971 | locus YDR101C, strain arx1, active compounds read low 0.989 | locus YDR137W, strain rgp1, active compounds read low 1 | locus YDR150W, strain NUM1, active compounds read low 0.983 | locus YDR159W, strain sac3, active compounds read low 0.961 | locus YDR162C, strain NBP2, active compounds read low 0.981 | locus YDR195W, strain ref2 0.948 | locus YDR297W, strain sur2, active compounds read low 0.991 | locus YDR318W, strain mcm21, active compounds read low 0.97 | locus YDR334W, strain swr1, active compounds read low 0.989 | locus YDR335W, strain msn5, active compounds read low 0.987 | locus YDR388W, active compounds read low 0.989 | locus YDR392W, strain spt3, active compounds read low 1.02 | locus YDR502C, strain sam2, active compounds read low 0.972 | locus YEL003W, strain gim4, active compounds read low 0.989 | locus YEL037C, strain rad23, active compounds read low 0.994 | locus YEL061C, strain CIN8 (second series), active compounds read low 0.986 | locus YEL061C, strain CIN8, active compounds read low 0.993 | locus YER015W, strain faa2, active compounds read low 0.993 | locus YER016W, strain bim1, active compounds read low 1.01 | locus YER110C, active compounds read low 0.97 | locus YER111C, strain swi4, active compounds read low 0.988 | locus YER155C, strain BEM2 (second series), active compounds read low 0.98 | locus YER155C, strain BEM2, active compounds read low 0.992 | locus YER167W, strain BCK2, active compounds read low 0.98 | locus YFR010W, strain ubp6, active compounds read low 0.98 | locus YGL078C, strain dbp3, active compounds read low 0.975 | locus YGL086W, strain mad1, active compounds read low 0.996 | locus YGL167C, strain pmr1, active compounds read low 0.972 | locus YGL173C, strain kem1, active compounds read low 0.97 | locus YGL227W, strain vid30, active compounds read low 0.98 | locus YGL240W, strain doc1, active compounds read low 0.972 | locus YGL248W, strain PDE1, active compounds read low 1.01 | locus YGL253W, strain hxk2, active compounds read low 0.986 | locus YGR135W, strain pre9, active compounds read low 0.945 | locus YGR252W, strain gcn5, active compounds read low 1 | locus YHR013C, strain ard1, active compounds read low 1.01 | locus YHR027C, strain rpn1, active compounds read low 1 | locus YHR030C, strain SLT2, active compounds read low 0.975 and 1.04 | locus YHR079C, strain IRE1 (second series), active compounds read low 0.985 | locus YHR079C, strain IRE1, active compounds read low 1.02 | locus YHR094C, strain hxt1, active compounds read low 0.984 | locus YHR129C, strain ARP1, active compounds read low 0.992 | locus YHR142W, strain chs7, active compounds read low 0.992 | locus YHR200W, strain rpn10, active compounds read low 0.978 | locus YIL066C, strain RNR3, active compounds read low 1.01 | locus YIL073C, strain SPO22, active compounds read low 0.849 | locus YIL125W, strain kgd1, active compounds read low 0.992 | locus YIR030C, strain dcg1, active compounds read low 0.969 | locus YJL092W, strain hpr5, active compounds read low 0.989 | locus YJL095W, strain BCK1 (second series), active compounds read low 0.98 | locus YJL095W, strain BCK1, active compounds read low 1.04 and 1.03 | locus YJL115W, strain asf1, active compounds read low 1 | locus YJL129C, strain trk1, active compounds read low 0.959 | locus YJL134W, strain LCB3, active compounds read low 0.984 | locus YJL154C, strain vps35, active compounds read low 0.994 | locus YJL164C, strain tpk1, active compounds read low 1.01 | locus YJL166W, strain qcr8, active compounds read low 0.972 | locus YJL168C, strain set2, active compounds read low 0.997 | locus YJL187C, strain SWE1 (second series), active compounds read low 1.02 | locus YJR043C, strain POL32, active compounds read low 1.02
